Assay outcomes: PubChem BioAssay, Johns Hopkins Ion Channel Center
KCNQ2 inh: inhibitors of rat KCNQ2 potassium channel. CHO-K1 KCNQ2, FluxOR thallium flux, 20 min; active compounds read low. B-score at 10 µM. 310,000 compounds, 1.1% hits. AID 2156;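 active = fluorescence ratio B-score at most minus 3 library SDs, with starting brightness B-score within 2 library SDs, cut at about -5.5 in these data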
KCNQ2 pot: KCNQ2 (rat) channel potentiation; O88943; CHO-K1 KCNQ2, FluxOR thallium flux fluorescence; active compounds read high; B-score at 10 µM; 310,000 compounds, 0.54% hits; AID 2239;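 active = fluorescence ratio B-score at least 3 SD of library B-scores, with initial fluorescence B-score within 3 of them, cut at about 5.3 in these data; same plate scores as AID 2156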;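 also: B-score of peak minus minimum over baseline fluorescence ratio after K+ and Tl+ stimulus; positive B-score means potentiation of KCNQ2 with more thallium influx and brighter signal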
Hits are given with their value; n = inactive; x = no result shown. In the library only some 1.6% were active in any assay of this set; here they are far more common.

SMILES | KCNQ2 inh | KCNQ2 pot
COc1ccc(/C=C2\N=C(c3ccc(C)cc3)OC2=O)cc1 | n | x
CCCn1c(NCc2cccc(OC)c2OC)nc2ccccc21 | -5.9 | n
COc1ccc2c(C)cc(SCC#N)nc2c1 | n | x
CC1(C)CC(=O)C=C(Nc2ccc(Cl)c(Br)c2)C1 | n | n
O=C(COC(=O)c1cccc(Br)c1)NCCc1ccccc1 | -5.7 | n
O=[N+]([O-])c1ccc(Oc2ccc(S(=O)(=O)Nc3ccccc3)cc2)cc1 | n | n
Cc1ccc(S(=O)(=O)NC2c3cccc4cccc(c34)C2Sc2nncn2C)cc1 (stereo not drawn) | n | n
Cc1nc2ccc(NC(=O)NCc3ccco3)cc2s1 | n | n
O=C(CC(=O)Nc1cc(Cl)ccc1Cl)Nc1cc(Cl)ccc1Cl | n | n
COc1ccccc1NC(=O)c1cc(C)oc1C | n | x
CCn1c(CSCc2ccc(C)cc2)nnc1SCC(=O)N1CCN(c2ccccc2)CC1 | -7.82 | n
COc1ccc(C(=O)COC(=O)[C@H](C)Nc2ccc(C(F)(F)F)cc2[N+](=O)[O-])cc1 | n | n
COCCn1c(SCC(=O)NC2CCCC2)nnc1C(C)C | n | n
Cc1ccc2nc(-c3ccc(N4C(=O)CC(N5CCN(CCO)CC5)C4=O)cc3)sc2c1 (stereo not drawn) | -6.32 | n
CCCCCCN1CC(=O)N2Cc3[nH]c4ccccc4c3C[C@H]2C1=O | -6.9 | n
C/C=C/c1ccc(OCC(O)CN2CCCCC2CC)c(OC)c1 (stereo not drawn) | n | x
C=CCn1c(COc2ccccc2)nnc1SC(C)C(=O)N/N=C/c1cc(Cl)ccc1O (stereo not drawn) | -7.6 | n
Cc1ccc(S(=O)(=O)N2CCC(=O)N(C(COCc3cccc(Cl)c3)Cc3ccccc3)CC2)cc1 (stereo not drawn) | n | x
Cc1cnn(C(=O)c2cc(-c3ccccn3)nc3ccc(Cl)cc23)c1 | n | x
COc1ccc(NC(=O)NNC(=O)COc2ccc([N+](=O)[O-])c(C)c2)cc1OC | n | x
CSc1ccc(CN(C)C(=O)C(Cc2ccccc2)NC(=O)c2ccccc2)cc1 (stereo not drawn) | -5.5 | n
O=C(NCc1ccc(F)cc1)c1c2c(nc3ccccc13)CCN(Cc1ccccc1)C2 | n | x
C/C(=N\NC(=O)c1ccc2ccccc2c1)c1cccs1 | n | n
O=C(CSC1=NCCN1)Nc1ccccc1[N+](=O)[O-] | n | x
CC1CCN(c2nc(CN3CCCCC3)nc3scc(-c4ccccc4)c23)CC1 | n | x
SMILES | KCNQ2 inh | KCNQ2 pot
O=C(CSc1nnc(SCc2ccc(Cl)cc2)s1)N/N=C/c1c(Cl)cccc1Cl | n | 5.4
CC(C)(C)C(=O)/C(=C/c1ccncc1)n1cncn1 | n | n
Cc1ccc2nc(CCl)[n+]([O-])c(-c3ccccc3)c2c1 | n | x
CCOc1ccc2ccccc2c1CNc1nnnn1C | -6.01 | n
Cn1c(N)c(S(=O)(=O)NCc2ccc(F)cc2)c(=O)n(C)c1=O | n | x
CCOc1ccccc1N(CC(=O)NC1CCCC1)C(=O)CNC(=O)c1cccs1 | n | n
CC1CC(C)CN(C(=O)c2cc(-c3ccccn3)nc3ccccc23)C1 (stereo not drawn) | n | x
Oc1c(Br)cc(Br)cc1C=NCc1ccc(F)cc1 | n | 11
CC(C)(C)NCC(O)Cn1cc(C=O)c2ccccc21 (stereo not drawn) | n | n
NC(=O)CSc1nc2ccccc2c(=O)n1Cc1ccco1 | n | x
COc1ccc(C2/C=C\CN(C(=O)Nc3ccccc3-c3ccccc3)CC(=O)N2Cc2ccc(F)cc2)cc1 (stereo not drawn) | -6.4 | n
O=C(CSc1ncnc2scc(-c3ccccc3)c12)N1CCN(c2ccccc2F)CC1 | -6.2 | n
CC(CN1CCOCC1)OC(=O)c1cccc(Cl)c1 (stereo not drawn) | n | x
O=C(C/C=N/OCc1c(Cl)cccc1Cl)c1cnc(-c2ccccc2)s1 | n | x
CCc1cc(=O)oc2cc(OC(=O)c3ccco3)ccc12 | n | x
Cc1cc(C(C)(C)C)oc1C(=O)N(CC(=O)NC1CCCC1)Cc1ccccc1Cl | -6.17 | n
CC1CN(C(=O)CCC(=O)NCc2ccccc2Cl)c2ccccc2S1 (stereo not drawn) | -7.42 | n
CCOC(=O)CC1C(=O)NCCN1c1nc2ccc(C)cn2c(=O)c1/C=C1\SC(=S)N(CC(C)C)C1=O (stereo not drawn) | n | x
CCOC(=O)c1csc(N/N=C2\CCc3ccccc32)n1 | n | n
Cc1ccc(CNC(=S)NC2CCC(C(C)(C)C)CC2)cc1 (stereo not drawn) | -6.9 | n
CC(=O)Sc1nc(-c2ccccc2)[nH]c1S(=O)(=O)c1ccc(C)cc1 | -11 | n
O=C(CNC(=O)C1CCCCC1)NNC(=O)c1ccccc1Br | n | x
O=C(NC(=S)Nc1cc(S(=O)(=O)N2CCOCC2)ccc1N1CCOCC1)c1ccco1 | n | x
O=C(NC1CCCCC1)NC1C2CC3CC(C2)CC1C3 (stereo not drawn) | n | n
CC(NC(=O)Cc1ccc([N+](=O)[O-])cc1)c1ccc2c(c1)OCO2 (stereo not drawn) | n | x
